Laboratory results reported in PubChem BioAssay AID1159580 (chemical genetic matrix, 2015).
Among all 5,500 compounds or so, about 2,000 (36%) were called active. About 18% were inconclusive and are not listed. No stated cut-off is given here; in the data, active means normalized growth mostly below about 0.91 (no sharp cut-off); inconclusive means no clear call, values can overlap the other calls; inactive means mostly above about 0.92. Some of the results follow.

Test: chemical genetic growth profiling, strain panel (AID 1159580);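 further: tested at 20 µM; growth read once vehicle control cultures reached saturation at 30 °C; 1 = growth at the plate median or of vehicle wells; lower values mean less growth of the strain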
Conditions: S. cerevisiae deletion strains, growth OD
[1] = locus YAL013W, strain DEP1, active compounds read low
[2] = locus YMR263W, strain SAP30, active compounds read low
[3] = locus YNL153C, strain GIM3, active compounds read low

Measured: normalized growth

Cc1ccc(N=Cc2cccs2)cc1Cl
inactive: [1] 1.01 | locus YBR229C, strain ROT2, active compounds read low 0.998 | locus YCL061C, strain MRC1, active compounds read low 1.03 | locus YDL101C, strain DUN1, active compounds read low 1 | locus YDR150W, strain NUM1, active compounds read low 0.982 | locus YEL061C, strain CIN8, active compounds read low 1 | locus YGR078C, strain PAC10, active compounds read low 1 | locus YHR030C, strain SLT2, active compounds read low 1.04 | locus YHR087W, strain rtc3, active compounds read low 0.999 | locus YJR043C, strain POL32, active compounds read low 1.02 | locus YJR075W, strain HOC1, active compounds read low 1.01 | locus YKL190W, strain CNB1, active compounds read low 0.998 | locus YLR039C, strain RIC1, active compounds read low 0.991 | locus YLR058C, strain SHM2 (second series), active compounds read low 1.01 | locus YLR085C, strain ARP6, active compounds read low 1.05 | locus YLR262C, strain YPT6, active compounds read low 1 | locus YML094W, strain GIM5, active compounds read low 1 | locus YMR219W, strain ESC1, active compounds read low 0.998 | [2] 1 | locus YNL128W, strain TEP1, active compounds read low 1 | [3] 1 | locus YNL298W, strain CLA4 (second series), active compounds read low 1.04 | locus YNL322C, strain KRE1, active compounds read low 1.01 | locus YNR030W, strain Alg12, active compounds read low 1.02 | locus YOL006C, strain TOP1, active compounds read low 1.06 | locus YPL055C, strain LGE1, active compounds read low 1 | locus YPL241C, strain CIN2, active compounds read low 1.05 | locus YPR135W, strain CTF4, active compounds read low 1.01

O=C(O)CC1CCCc2ccccc2C1O (centres undefined)
inactive: [1] 1.01 | locus YAL040C, strain CLN3, active compounds read low 1.09 | locus YCL061C, strain MRC1 (second series), active compounds read low 0.999 | locus YDR363W, strain ESC2, active compounds read low 1.02 | locus YER002W, strain NOP16, active compounds read low 1.01 | [2] 0.997 | [3] 1 | locus YNL175C, strain NOP13, active compounds read low 1.01 | locus YNL197C, strain WHI3, active compounds read low 1.01 | locus YNL224C, strain SQS1, active compounds read low 1.01 | locus YOR083W, strain WHI5 (second series), active compounds read low 1.02
